These results are taken from PubChem BioAssay (NCI).

About 83,000 compounds went through this panel and 20% of them were active in at least one assay; those are over-represented in the sample as a whole.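 Growth was measured after 48 h exposure to one concentration of compound in 96-well plates. Values under 10 count as active.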 A number with no mark means an inactive call. Active and inactive are the calls of the source.

Among the test systems are DU-145 prostate; K-562 leukemia; MALME-3M melanoma; MDA-MB-231 breast; SF-268 CNS; SF-295 CNS; SF-539 CNS; M14 melanoma; RXF 393 renal; UACC-257 melanoma.
Holding throughout (test): NCI-60 one-dose screen, 48 h (100 = growth as untreated, 0 = no growth, -100 = all killed)
Holding throughout (details): 10 µM

As for `COc1cc2c(cc1OC)[C@H](C(=O)O)[C@@H](c1ccc(OC(C)C)c(OC)c1)N(C)C2=O`, the growth is 114% in the experiment with DU-145 prostate; 99.6% with K-562 leukemia; 94.8% in the experiment on MALME-3M melanoma; 104% with MDA-MB-231 breast; 116% in the experiment on SF-268 CNS; 94.5% in the experiment on SF-295 CNS. Besides, the growth with SF-539 CNS is 94.4%; in the experiment with M14 melanoma it was 104%.

`C=CCNc1nnc(C)s1`: the growth is 118% with DU-145 prostate; 106% in the experiment with K-562 leukemia; 106% in the experiment with MALME-3M melanoma; 102% in the experiment on MDA-MB-231 breast; 119% in the experiment with SF-268 CNS; 115% in the experiment with SF-295 CNS. The figures for the growth with SF-539 CNS and in the experiment with M14 melanoma were 99.9% and 103%, respectively.

`COC(=O)c1[nH]c(=O)c(C#N)c(C(=O)OC)c1C(=O)c1ccccc1`: the growth with DU-145 prostate was 104%; in the experiment with K-562 leukemia it was 102%; with MALME-3M melanoma, 96.8%; with RXF 393 renal, 122%; in the experiment with SF-268 CNS, 99.4%; in the experiment with SF-295 CNS it was 96.2%. For the same molecule, the growth with SF-539 CNS was 97.1%; in the experiment with UACC-257 melanoma, 86.1%; in the experiment with M14 melanoma, 107%.

On to `Cc1cc2nc(CC(=O)c3ccccc3)c(=O)[nH]c2cc1C`, for which the growth in the experiment with DU-145 prostate is 112%; in the experiment with K-562 leukemia it was 90.1%; in the experiment with MALME-3M melanoma, 101%; with RXF 393 renal, 101%; in the experiment with SF-268 CNS, 108%; in the experiment on SF-295 CNS it was 89.8%. Also, the growth with SF-539 CNS is 95.6%; with UACC-257 melanoma it was 106%.

`CCc1nn(Cc2ccccc2)c2nc(C)c(CCc3ccccc3)c(Cl)c12`: the growth with DU-145 prostate was 102%; in the experiment with K-562 leukemia, 61.1%; with MALME-3M melanoma, 75.5%; in the experiment on MDA-MB-231 breast, 99.7%; in the experiment on SF-268 CNS it was 106%; with SF-295 CNS, 85.1%. Further, the values for the growth in the experiment with SF-539 CNS and in the experiment with M14 melanoma were 86.7% and 100%, respectively.

As to `COc1ccc(C2OC(N)=C(O)C2=O)cc1OC` (stereo not given), the growth with DU-145 prostate is 109%; in the experiment on K-562 leukemia, 94.6%; in the experiment with MALME-3M melanoma, 95.5%; with RXF 393 renal, 110%; with SF-268 CNS it was 101%; in the experiment on SF-295 CNS, 99.9%. The growth is 90.9% in the experiment on SF-539 CNS, 106% in the experiment on UACC-257 melanoma and 111% with M14 melanoma.

Regarding `Sc1ccc(Nc2c3ccccc3nc3ccccc23)cc1`, the growth is 104% with DU-145 prostate; 32% in the experiment on K-562 leukemia; 86% in the experiment with MALME-3M melanoma; 98% with MDA-MB-231 breast; 102% in the experiment on SF-268 CNS; 26.5% with SF-295 CNS. For the same molecule, the results for the growth in the experiment with SF-539 CNS, in the experiment on UACC-257 melanoma and in the experiment on M14 melanoma were 95.5%, 68.1% and 96.8%, respectively.

As for `Clc1ccc(-c2nnc(-c3cccc4ccccc34)o2)cc1`, the growth with DU-145 prostate is 114%; in the experiment on K-562 leukemia, 104%; in the experiment on MALME-3M melanoma, 99.8%; with RXF 393 renal, 102%; in the experiment on SF-268 CNS, 103%; in the experiment on SF-295 CNS it was 110%. Moreover, the growth in the experiment on SF-539 CNS is 94.8%; in the experiment with UACC-257 melanoma it was 78%; in the experiment with M14 melanoma, 103%.

With `Cc1cc2nc(CC(=O)c3cccc([N+](=O)[O-])c3)c(=O)[nH]c2cc1C`, the growth was 100% in the experiment on DU-145 prostate; 73.7% in the experiment with K-562 leukemia; 98.5% in the experiment with MALME-3M melanoma; 107% in the experiment with RXF 393 renal; 98.1% with SF-268 CNS; 75.4% in the experiment with SF-295 CNS. In addition, the growth in the experiment on SF-539 CNS is 88.2%; in the experiment on UACC-257 melanoma it was 97%; in the experiment on M14 melanoma, 81.4%.

As for `c1csc(-c2cc(-c3cc(-c4cccs4)[nH]n3)n[nH]2)c1`, the growth in the experiment on DU-145 prostate was 106%; in the experiment on K-562 leukemia, 84.7%; in the experiment with MALME-3M melanoma it was 88.3%; in the experiment on RXF 393 renal it was 112%; with SF-268 CNS it was 107%; with SF-295 CNS it was 96.8%. For the same molecule, the growth in the experiment on SF-539 CNS is 93.8%; with UACC-257 melanoma, 109%; in the experiment on M14 melanoma it was 96.9%.

As to `CCOC(=O)CCCC(=O)OCC`, the growth with DU-145 prostate was 103%; in the experiment with K-562 leukemia, 101%; in the experiment on MALME-3M melanoma, 95.7%; in the experiment on MDA-MB-231 breast it was 100%; in the experiment on SF-268 CNS it was 96.7%; in the experiment with SF-295 CNS it was 101%. The figures for the growth in the experiment on SF-539 CNS, in the experiment with UACC-257 melanoma and in the experiment with M14 melanoma were 98.4%, 99% and 99.2%, respectively.

For the molecule `O=C(Cc1nc2ccc([N+](=O)[O-])cc2nc1CC(=O)c1ccccc1)c1ccccc1`, the growth with DU-145 prostate is 50.6%; in the experiment with K-562 leukemia it was 43.8%; in the experiment on MALME-3M melanoma, 46.8%; with RXF 393 renal, 89.1%; with SF-268 CNS, 73.9%; in the experiment on SF-295 CNS it was 53%. The growth is 18.3% in the experiment on SF-539 CNS and 86.9% in the experiment with UACC-257 melanoma.

For the molecule `O=C(N/N=C\c1cc(Br)cc(Br)c1O)N/N=C/c1cc(Br)cc(Br)c1O`, the growth in the experiment on DU-145 prostate was 75.2%; in the experiment with K-562 leukemia, 22.9%; in the experiment on MALME-3M melanoma it was 70.2%; in the experiment on MDA-MB-231 breast it was 72%; in the experiment with SF-268 CNS, 51.1%; in the experiment on SF-295 CNS, 6.45% (active). Further, the growth in the experiment with SF-539 CNS was 35.5%; in the experiment on M14 melanoma, 55.2%.

Turning to `COc1ccc(-c2cc(-c3cc(-c4ccc(OC)cc4)nc(N)n3)nc(N)n2)cc1`, the growth with DU-145 prostate is 102%; in the experiment on K-562 leukemia, 98.9%; in the experiment with MALME-3M melanoma, 91.2%; with RXF 393 renal, 101%; in the experiment with SF-268 CNS it was 102%; with SF-295 CNS it was 96.2%. Further, the growth in the experiment on SF-539 CNS was 98.1%; in the experiment on UACC-257 melanoma, 99.4%; with M14 melanoma, 104%.
